# Source: the supplement of paper PMC10105736
# Unmarked numbers belong to inactive results.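 How the source made its calls: active = MAPPIT score above the 99th percentile of random reference set scores in the same batch; inactive = at or below it.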
# B1: Nelf-E (protein)
# chain: MVYIHFPNNLTEEEQMLQAKYQKLKKKKKALQAHKAPKPEPESSLTLKRPTDARDAREVARKLIKSGAIPAIQKQTKQDQTSFKRPKGQERAKRSTSETTVASYQPFSSTQNDVAQETIISEIIKEEPRRQNLYQHFATERDREERGMPEKVPMDTAQPEKPRAGNTIFVSGNKVTEDFLKKTFNDYGTIVNVSMEIEKSRGFVSFAKPESADRAIAEIHGKNVNGINLQVQLARRQPQIEPINDASSSAVWSSIAASKSQKGSHKDHREMVQYDEDFLL
# B2: Lis-1 (protein)
# chain: MKMVLSQRQREELNQAIADYLGSNGYADSLETFRKEADLSTEVEKKFGGLLEKKWTSVIRLQKKVMELEAKLTEAEKEVIEGAPTKNKRTPGEWIPRPPEKFSLTGHRASITRVIFHPIFALMVSASEDATIRIWDFETGEYERSLKGHTDSVQDVAFDAQGKLLASCSADLSIKLWDFQQSYECIKTMHGHDHNVSSVAFVPAGDYVLSASRDRTIKMWEVATGYCVKTYTGHREWVRMVRVHIEGSIFATCSNDQTIRVWLTNSKDCKVELRDHEHTVECIAWAPEAAASAINEAAGADNKKGHHQGPFLASGSRDKTIRIWDVSVGLCLLTLSGHDNWVRGLAFHPGGKYLVSASDDKTIRVWDLRNKRCMKTLYAHQHFCTSIDFHKAHPYVISGSVDQTVKVWECR
# B3: caly (protein)
# chain: MNAAGGGSGAQAAAVAAGNNSLSHNALLSTASGATTMPMAQLADGWLELESDPGLFTLLLKDFGCHDVQVEEVYDLQKPIESPYGFIFLFRWIEERRARRKIVETTAEIFVKDEEAISSIFFAQQVVPNSCATHALLSVLLNCNENNLQLGDTLSRLKTHTKGMSPENKGLAIGNTPELACAHNSHAMPQARRRLERTGAGVSSCRFTGEAFHFVSFVPINGQLFELDGLKPYPMNHGGWEDSEDWTDKFRRVMAERLGIATGEQDIRFNLMAVVPDRRIAITHKLKMLRTNQAIVSGTLQKLLKADEQGESGNGDSQRPDTPTTLLEPSAFTARDLQSLLKNLDTEIAINEQHLADENDRRHMFKVDASRRTHNYDKFICTFLSMLAHQGVLGELVSQHLLPSKKVSGQGAANRISKQSTTASAGGSTAAGTASTPKTQQQQAAAAKNGKSPSKTPGRRRKGRNKCRKRK
# B4: dmt (protein)
# chain: MVRTRPVPCVPSPDVNTATRRNPGRPKKQSIGADLSTTISKPGRPKKLSIGADLTTIRKPGRPKKLGADLTTIIRKPGRPTKLSNKQSLTALNEPECRIRKCVVKIRRIKVKNGVVSEISRNDAPDVDASTFEPARNSTMYIPSKVQKSTQPQNIKENVAGPETSPCQQRIRSKSPSGPAAEISPKKPPRFFHRDQPLTRTRSSVTRNVFDFLSQSQIEDDSDREDPAADIIQRLVKDGKACVMVRSRKIGKPRAKRTAKKVRPVGNRRKVSTKDNEPEPVKVVPKSIEPRLQKPSRSLSTIFEPEEDYSNDSEHGYVQPIEVPVQVHVEPSTSKQAHEGAYSNLARSVMLNQTQAQNPLPSTDRRRELINMARQLVSTPLNRRAPPVTDVSATTTALSPIAHQSPNAVRTAGGKSPWRVSDDSPLPNTFMFGFNNSQMPSYSSDHVQRRHVYVPDSPVEHAENIPHEESICPPLHEQNHDSNANDSNEENRPPPTISKSMSINDQESEENAENFVHLPNPRRTLQKRTPFKDINILEVVTLPSWKKNVTATVSKEITPTRVAPRPMATSSPAQRSQTRSNLFGFDDDFACEDIPRKSTTPSKGIAPTSMSLNREVTPALANRNQTEVNTFGCNEILPCENIPKEKETNTEERTSSSQNLFGFDEFITESQDSPANFTGLSQNVNLHDKLHRLAELRPRDGELPQVSYTSIRSDCLGESHSKQTDIRYMLCSTMIAPPRPAKRKPAAPTARESMGLFRVDQDEPEQSFADKQPRRTYVKERPQRKRKKRVQILYIESESEDEDEQDSHDKSLDSPEKKRHHVKRPRRDIEHEAKLEQFVTSFNKQCEEVEKFPVIIE
# B5: sqd (protein)
# chain: MAENKQVDTEINGEDFTKDVTADGPGSENGDAGAAGSTNGSSDNQSAASGQRDDDRKLFVGGLSWETTEKELRDHFGKYGEIESINVKTDPQTGRSRGFAFIVFTNTEAIDKVSAADEHIINSKKVDPKKAKARHGKIFVGGLTTEISDEEIKTYFGQFGNIVEVEMPFDKQKSQRKGFCFITFDSEQVVTDLLKTPKQKIAGKEVDVKRATPKPENQMMGGMRGGPRGGMRGGRGGYGGRGGYNNQWDGQGSYGGYGGGYGGYGAGGYGDYYAGGYYNGYDYGYDGYGYGGGFEGNGYGGGGGGNMGGGRGGPRGGGGPKGGGGFNGGKQRGGGGRQQRHQPY
# B6: Sas10 (protein)
# chain: MDSDGDDYVMSGSDQEYDDEEREILEDLRKQRKKPHDPVQEVLGFSDDDDDDDDDDEEEQQDVAELMRDSDIEGAEDDDRDLPNTMDWGSKRSTYYNTDFVDQDYSSYNAQEEEQARAEEEEAKKIQLRLAKRMSEADFQLDNVEAAPAGSSDDNELSHITKVTSDLAGLSERERRQLMHSESPEFIILTQDFQQHLDEVKNLLKPVLNYVRKHDVPMVPALQYAGLCHTVLTTYCSNVAFYLLLKARRIDVKAHPVIRRLVQLKDLIEELKPRYEEYIRPQLEALLERIEDGDAFTVLDVAQRKAKLQILNKYNDGQQASVSSDDDDNDDDDDAESKEKDLQEEAGEEEEEEDARRGITYQMAKNKGLTPHRKKELRNPRVKHRGKYRKALIRRKGAVRTVRKELQRYGGELSGIKAGVTKSVKFRT
# B7: ZIPIC (protein)
# chain: MNCCICQFSVRVPKDIHTDTVGHPPVLISELVLQCTRGTNYVLTEESSTICKKCCEKLARYHKSIQIARKLRGEILELIHSPYMSKDHKQTSYKEDDLDRETTISKFDGNIEEAQQQDEEEQELESVGTTVTLVGPAGIVEEVAEEEHTFIIKQSEEEDEFHSVDLELDIDNEIIINEEEAHEVEEVAHEIEEVAHEIEEEDLLPHDKQEAQEEDFFKEDTMSDFDEHLDGAIEYIISDGEDQEQDNESSGEYTVNIQCPSCPEKFSSRRAYNVHTKREHFPGYVCDQCGKTLQSYSGFIGHLQNHEPVKQFACPVCPERFSRKFRLKHHMAWHSGETPYQCDVCSKRFVHKVALYKHKMIHDSETKRLECQVCGFKTRTKAHLERHMRSHTGDKPFACPVCNKRFSQMYNMKAHLREHESPGTNRHRRFHCSKCTHTFINEQNYDAHVQRDDCTPV
# B8: mael (protein)
# chain: MAPKKHSGFMMFVNEWRNRNAEGRRMTLAQAVSHCGTIWEKMNTQQRGPYNSGGKDANVAQRAKRESSNGHGQVDKAQREATESLMDMKRTIERLVLNAKMSHDLENAKFVFVAFNYFTKALTTDVYVPAEFAACEYSLKEGIRSIYSTMIDPGQIIFGQGSDALLHSSTTHDLPLPPNALGEKNMTKLYRNIVDYLSKCQGKGKTLVVFTPAENITMVKSCFRYLECDDDFRDGGEKIQVFDIQYLLFILKKEVMNVADLNDEKINKFATDAFFKKDFFEFTAGIACQYHEDNDRTKYCTQSMVTRWAYTFTDFMCGDLAITVQPGKHIPAQTKPNYLIISSYASSLDHESSFDSFYSLPGSGVKKESQPEACSLSSSRLSVASSSYKPIDHTSFAANLNEVSEFPSLGMRNSSKHHGIAASAQREWNARNLPTHSRLIRKVSDNDFSVNGADGKLKK
# B9: PGRP-LE (protein)
# chain: MSESGIKKLSQERTREWLASQEDEELESIAESSVVDSLDYDYTEEEEDADQNTSEEISTMTLGTQIATKKHSIISDTIRDLMNSINSIQTLGNVNISNSTNVHIGNVTNINGNIQIIADGLTQNRRDRRHVSPPRDNAPKTPTHFEDDYQDESEERVRSDVFIRRQKFKIPKELSAIIPRSSWLAQKPMDEPLPLQLPVKYVVILHTATESSEKRAINVRLIRDMQCFHIESRGWNDIAYNFLVGCDGNIYEGRGWKTVGAHTLGYNRISLGISFIGCFMKELPTADALNMCRNLLARGVEDGHISTDYRLICHCQCNSTESPGRRLYEEIQTWPHFYNIEEEEQ
# B10: Sf3b3 (protein)
# chain: MYLYNLTLQKATGVTHAVHGNFSGGKQQEVLLSRGKSLELLRPDSNTGKVHTLLSTEIFGCVRALMAFRLTGGTKDYIVVGSDSGRIVILEYNPSKNALEKVHQETFGKSGCRRIVPGQYFAIDPKGRAVMIGAVEKQKLAYIMNRDTQARLTISSPLEAHKSNTLTYHMVGVDVGFDNPMFACLEIDYEEADMDPSGDAAQRTQQTLTFYELDLGLNHVVRKYSEPLEEHANFLVSVPGGNDGPSGVLICSENYLTYKNLGDQHDIRCPIPRRRNDLDDPERGMIFICSATHRTKSMYFFLLQTEQGDIFKITLETDDDVVSEIKLKYFDTVPPATAMCVLKTGFLFVASEFGNHYLYQIAHLGDDDDEPEFSSAMPLEEGETFFFAPRALKNLVLVDELPSFAPIITSQVADLANEDTPQLYVLCGRGPRSTLRVLRHGLEVSEMAVSELPGNPNAVWTVKKRADDEFDAYIIVSFVNATLVLSIGETVEEVTDSGFLGTTPTLCCAALGDDALVQVYPDGIRHIRSDKRVNEWKAPGKKSITKCAVNQRQVVITLSGRELVYFEMDPTGELNEYTERSEMPAEIMCMALGTVPEGEQRSWFLAVGLADNTVRILSLDPNNCLTPCSMQALPSPAESLCLVEMGHTESTTQGGLDDDAPAQRSGNNKGTIYLNIGLSNGVLLRTVLDPVSGDLADTRTRYLGSRPVKLFRIKMQGSEAVLAMSSRTWLSYYHQNRFHLTPLSYETLEYASGFSSEQCSEGIVAISTNTLRILALEKLGAVFNQVAFPLQYTPRTFVIHPDTGRMLIAETDHNAYTEDTKSARKEQMAEEMRSAAGDEERELAREMANAFINEVLPEDVFSSPKAGLGLWASQIRCLDAMHGQTMFSVPLTQNEAIMSMAMLKFSIAADGRYYLAVGIAKDLQLNPRISQGGCIDIYKIDPTCSSLEFMHRTDIDEIPGALCGFQGRLLAGCGRMLRIYDFGKKKMLRKCENKHIPYQIVNIQAMGHRVYVSDVQESVFFIRYRRAENQLIIFADDTHPRWVTATTLLDYDTIAIADKFGNLSIQRLPHSVTDDVDEDPTGTKSLWDRGLLSGASQKSENICSFHVGEIIMSLQKATLIPGGSEALIYATLSGTVGAFVPFTSREDYDFFQHLEMHMRNENPPLCGRDHLSYRSSYYPVKNVLDGDLCEQYLSIEAAKQKSIAGDMFRTPNQICKKLEDIRTRYAF
# Columns and labels:
# Experiment in all cases: MAPPIT interaction score (arbitrary units); higher = stronger binary interaction signal, active = hit call of the paper
# Hn = conditions: MAPPIT configuration: N-N; pair source set: Curagen_high_conf
# jbug = conditions: MAPPIT configuration: N-C; pair source set: screen_3
# Hsp27 = conditions: MAPPIT configuration: N-N; pair source set: Curagen_low_conf
# Hsc70-1 = conditions: MAPPIT configuration: N-N; pair source set: DPIM
# HP6 = conditions: MAPPIT configuration: N-N; pair source set: screen_1
# Hrb27C = conditions: MAPPIT configuration: N-N; pair source set: Lit-BM-16
# Hmg-2 = conditions: MAPPIT configuration: N-C; pair source set: screen_3
# HP5 = conditions: MAPPIT configuration: N-N; pair source set: Curagen_low_conf
# GstE4 = conditions: MAPPIT configuration: N-C; pair source set: RRS
# PGRP-LE = conditions: pair source set: Lit-BM-16
# Wee1 = conditions: MAPPIT configuration: N-N; pair source set: Curagen_high_conf
# Hsp60B = conditions: MAPPIT configuration: N-N; pair source set: Lit-BS-16
# 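Further: HEK293T cells with Epo stimulation, STAT-responsive firefly luciferase reporter, fold induction versus unstimulated cells divided by the larger fold induction of two negative controls lacking either bait or prey.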
binder,measurement,setting,value
B1,MAPPIT interaction score,Hn,0.208
same,MAPPIT interaction score,jbug,0.0879
B2,MAPPIT interaction score,Hsp27,-0.515
B3,MAPPIT interaction score,Hsc70-1,2.29
B4,MAPPIT interaction score,HP6,4.14 (active)
B5,MAPPIT interaction score,Hrb27C,-0.206
B6,MAPPIT interaction score,Hmg-2,0.087
B7,MAPPIT interaction score,HP5,0.196
B8,MAPPIT interaction score,Hsc70-1,2.36
B9,MAPPIT interaction score,GstE4,0.646
same,MAPPIT interaction score,PGRP-LE; MAPPIT configuration: N-C,3.96 (active)
same,MAPPIT interaction score,PGRP-LE; MAPPIT configuration: N-N,4.49 (active)
same,MAPPIT interaction score,Wee1,2.63 (active)
B10,MAPPIT interaction score,Hsp60B,1.36
